Measurements from PubChem BioAssay AID602188 (Broad Institute, 2012).
Entries with a potency or affinity are not part of this list. Inconclusive results are not listed. Unmarked numbers belong to inactive results.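 Rule for the calls: active = compounds whose fitted curve lowers viable cell signal, with half-maximal concentration at most twice the top tested dose; inconclusive = flat curve showing 30 to 70% toxicity, or poor fit; inactive = the rest.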

experiment: NIH-3T3 fibroblast cytotoxicity, dose response, cytotoxicity control for antifungal single agent project, cell-based, Alamar Blue, dry powder (AID 602188); settings: NIH-3T3 fibroblast viability, Alamar Blue fluorescence, 48 h; series mostly up to 26 µM; activity change, negative = toxicity: at the top concentration

| Structure (SMILES) | activity change, negative = toxicity |
| --- | --- |
| O=C(Nc1nc(-c2ccc3c(c2)CCCC3)cs1)c1ccccc1 | -19.8% |
| O=C(Nc1nc(-c2ccccc2)cs1)c1ccc(Br)s1 | -12.8% |
| NC(=O)c1cccc(C(=O)Nc2nc(-c3ccc4c(c3)CCCC4)cs2)c1 | 1.26% |
| CCOC(=O)N1C(=O)C2(CCCCC2)N(c2ccc(C)cc2)C1=S | -30.9% |
